Screening results: PubChem BioAssay, several laboratories
KLF5 inhibitor: suppresses KLF5 promoter-driven expression; DLD-1 KLF5 promoter-luciferase reporter, luminescence; hit rate 0.23% among 290,000; inhibition, % at 5 µM;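 active = inhibition above a per-plate limit of that plate's mean compound inhibition plus 3 SD, cut at about 60% in these data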;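 also: 0% = DMSO wells and 100% = LY294002 at 200 µM; higher means less KLF5 promoter-driven luciferase light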
APP transl inh: APP translation inhibition; SH-SY5Y APP 5'UTR-luciferase reporter, luminescence; inhibition, % at 2 µM; hit rate 0.82% among 190,000; AID 1285;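 active = inhibition above a set limit, derived from the sample mean plus 3 SD, cut at about 45% in these data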
aSyn 5UTR inh: 5' untranslated region of α-synuclein, MLPCN primary screen. alpha-synuclein 5'UTR reporter, inhibitor activity. inhibition, % (tested at 7.5 µM). hit rate 0.82% among 300,000. AID 1813; in the data active = inhibition above about 60%;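 also: H4 neuroglioblastoma cells stably carrying SNCA 5'UTR luciferase fusion; 0% = DMSO wells and 100% = positive control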
Ba/F3 V617F tox: reduce viability of Ba/F3 cells dependent on JAK2V617F | Ba/F3 EpoR-JAK2V617F viability, ATP luminescence | inhibition, % at 5.6 µM | hit rate 1.1% among 220,000 | AID 1446;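 active = inhibition above the campaign mean plus 3 SD over all tested compounds, cut at about 24% in these data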;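 also: cytokine-independent growth of Ba/F3 cells driven by EpoR plus mutant JAK2; 0% = DMSO-treated cells and 100% = JAK inhibitor I control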
IEC-6 tox: IEC-6 cytotoxicity, counter-screen for KLF5 inhibitors; luminescence viability; inhibition, % at 5 µM; hit rate 0.78% among 290,000; AID 1825; in the data active = inhibition above about 22%;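 also: 0% = plate median of test compound wells and 100% = cytotoxic reference compound wells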
BaF3 parental: parental Ba/F3 viability inhibition as JAK2V617F counter-screen; CellTiter-Glo ATP luminescence; inhibition, % at 5.6 µM; hit rate 1.1% among 220,000;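 active = inhibition above a per-campaign cutoff, the mean inhibition of all tested compounds plus 3 SD, cut at about 27% in these data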;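 also: 0% = DMSO wells and 100% = JAK Inhibitor I control wells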
Active calls of the source: *; · = no result shown. This is a sample that favours compounds with a hit; in the whole collection about 2.2% have one here.

SMILES	KLF5 inhibitor	APP transl inh	aSyn 5UTR inh	Ba/F3 V617F tox	IEC-6 tox	BaF3 parental
COCCNc1nnc(SCC(=O)NNC(=O)c2ccc([N+](=O)[O-])cc2)s1	·	·	4	·	·	·
O=C(NCc1ccco1)c1ccc(Cl)cc1[N+](=O)[O-]	-36	·	21	·	0	·
CN1/C(=C\C(=O)COc2ccc3c(c2)OCO3)C(C)(C)c2ccccc21	-9	3	2	64*	0	62*
O=C(Nc1nc(-c2ccccn2)cs1)c1ccc([N+](=O)[O-])o1	7	·	-32	84*	-5	89*
COc1ccc(C(NC(C)=O)c2cc(Cl)c3cccnc3c2O)cc1OC (configuration not stated)	-35	50*	46	4	-4	10
CCc1ccc(NC(=O)c2ccc(NC3=NC4CS(=O)(=O)CC4S3)cc2)cc1 (configuration not stated)	-60	·	9	·	-3	·
COc1cc(Br)c(CC(=O)NC2CC2)cc1OC	3	·	9	·	1	·
Cc1ccc(S(=O)(=O)Nc2ccc3c(c2)OCCO3)cc1	-8	-6	-9	0	-4	4
COc1cccc2c1C(=O)c1c(O)c3c(c(O)c1C2=O)C[C@](O)(C(C)=O)C[C@H]3O[C@@H]1C[C@@H](N)[C@@H](O)[C@@H](C)O1	·	·	111*	·	·	·
COc1ccc(NC(=O)CN2C(=O)CSC(C)C2=O)c(OC)c1 (configuration not stated)	-5	-6	-2	-2	-12	30*
Cc1nc(C(F)(F)F)c(C(=O)N/N=C(\N)c2ccccn2)s1	16	57*	43	1	5	8
CC(C)CN1C(=O)c2ccc(C(=O)Nc3ccccc3C(=O)O)cc2C1=O	-91	·	2	·	1	·
CNC[C@H](Cc1ccccc1)NC[C@@H](Cc1cccc2ccccc12)NCCc1ccc(C)cc1	7	·	123*	·	-4	·
COCCCNC(=S)N/N=C/c1ccc(O)cc1O	-12	·	-7	-4	-3	0
CCOC(=O)c1ccc2c(c1)n(CC)c(C)[n+]2CC	-2	5	-21	20	7	36*
COc1ccc(-c2n(Cc3ccccc3)c3ccccc3[n+]2Cc2ccccc2)cc1	9	-13	55	96*	11	74*
N#Cc1c(N)nc(Sc2ccc(Cl)cc2)c(C#N)c1-c1ccccc1Cl	-20	·	-20	-3	-4	0
O=C(NCc1ccncc1)c1cc(F)c(F)cc1Cl	7	-5	5	-3	2	2
COc1ccc(C2C(C#N)=C(N)Oc3cc(N)ccc32)cc1 (configuration not stated)	-11	·	9	·	0	·
CC1=CC(C)C(C[N+]2(C)CCCCC2)C(C)C1 (configuration not stated)	-8	18	27	39*	-5	61*
COc1cc2c(cc1NC(=O)C(C)N1CCN(S(=O)(=O)c3ccccc3[N+](=O)[O-])CC1)oc1ccccc12 (configuration not stated)	-10	93*	-61	-3	10	5
O=C(Nc1nc2ccccc2n1CCN1CCOCC1)c1cn(-c2ccccc2)nc1-c1ccccc1	-4	4	83*	1	-5	5
CN(C)c1ccc(CNc2ccc3c(c2)ncn3C)cc1	-4	-3	-8	21	6	33*
Cc1ccccc1C(=O)N1CCN(CCNC(=O)C(=O)Nc2ccc(Br)cc2)CC1	7	·	-10	·	5	·
CN[C@H]1CCc2cc(OC)c(OC)c(OC)c2-c2ccc(N(C)CC(OC)OC)c(=O)cc21	4	·	70*	·	10	·
CN(C)CCCNc1c2ccccc2nc2ccccc12	49	·	71*	·	10	·
CC1=C/C(=C(\c2cc(C)c(O)c(Br)c2)c2ccccc2S(=O)(=O)O)C=C(Br)C1=O	-6	·	46	·	8	·
Cc1ccsc1C(=O)N(CC(C)C)c1c(N)n(Cc2ccccc2)c(=O)[nH]c1=O	0	·	7	·	0	·
O=C(Oc1ccc2ccccc2c1)c1ccco1	-49	19	-13	-1	-1	4
